Test results published in the supplement of paper PMC6555819.

These sequences were tested on VDR:RXRa (NR concentration 270 nM, RXRa partner concentration 90 nM) (assay: PBM binding z-score (relative to random genomic background probes); higher = stronger binding; sequences stand for … in GC…GCGATTGACAGCGTAGAATGAAGG).
Description: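 Protein-binding microarray (Agilent 4x180K custom design, double-stranded 60-nt probes: 5' GC cap, 34-nt variable region, 24-nt constant primer region; full probe sequence given). Purified or IVT nuclear receptor:RXRα heterodimers (3:1 NR:RXRα, mostly 270:90 nM) or homodimers were incubated for 1 h in PBS with 2% milk and no ligand, then detected with Alexa488 antibodies. Fluorescence from o1-orientation probes (~5 replicates averaged) was converted to z-scores against 500 random hg19 background probes. Variable regions are seed direct-repeat (DR0–DR5) sites, all their single-nucleotide variants and half-site ablations.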

| Sequence | PBM binding z-score |
| --- | --- |
| CCGTACGGGTCAAGGTTATAGCACGGGTGGTACG | 3.43 |
| CGAACTAGGTCACCAGTACAGTGAAGAGGTTGGA | 2.27 |
| GGTACGAGGGCAAAGTTGATAGCATCTGTCGACG | 1.14 |
| TCATATAGGTGAAAGGTGAAAGTCGGTGTGGTAA | 2.12 |
| CCGAGTAGGTTACGAGAGGGCATTCAGTGCGAAT | 4.33 |
| CTATCTAGGTTAAGGGGGTCATTCAGTTTGAAAG | 7.51 |
| ATCGAAAGGTCGAGGAGGTGAGTATACACCGTTT | 4.25 |
| GCTTCCGGGTCAAAGGTTATAGCATGAATAGAAT | 5.69 |
| TCGAGTAGGTTACGGGGTCATTCAGGGATGAAGA | 6.34 |
| CCAACTAGGTCACCAGGACAGTGAAGAGGTTGGA | 1.99 |
| CGTCTAAGGTCAAGGTCAGTGAAAGAGACTCGAA | 5 |
| ACTCGGAGGACAAACGTCAGAGCTACGCCAGTGA | -0.401 |
| CGGACTAGGTCAAAGGACAGTGAAAGGCGACGTA | 1.16 |
| ATACCAAGGTTATCGTGAGGTCGTTGATACTAAC | 4.98 |
| CGAACTAGGTCACCGGGACAGTGAAGAGGTTGGA | 2.52 |
| CATACAGGGTAAGCTAGGCCAGAGTAGGGACGGC | -0.528 |
| GCTGCTAGGTCAGGATGGTCAGCTAACGGGTACG | 0.56 |
| ATATGTAGGTTAGGGTCATGCAGAAAGTAGGGAA | 4.36 |
| CCTAGCAGGCCAGGTTCACTCAAGCATTTCGCTT | 2.09 |
| CGAACTAGGTCACCAGCACAGTGAAGAGGTTGGA | 1.89 |

| Sequence | PBM binding z-score |
| --- | --- |
| CGAACTAGGTCAAAGGACAGTGTAAGGCGACGTA | 1.58 |
| CGTCAAAGTTCAACTAAGTTAACGTAAAGCACGC | 5.16 |
| ATCTCTAGGTAAAGGTCAGTGAAAGATCGATAGA | 2.89 |
| CCTAGTTGGCCAAGGTCACACACGCTATAGGTAC | 4.02 |
| CCGAGTAGGTTACGAGGGGCCATTCAGTGCGAAT | 3.09 |
| TTACCAAGGTGAAAGGTCATTGATGCACGCCTTG | 5.41 |
| TGGCCTAGGTCATGCGGGCCAGTATAGTGTCGGC | 2.64 |
| TCGAGTAGGTTACCGGGGCATTCAGGGATGAAGA | 0.816 |
| CAGCCTAGTTCAGGGCCAGTATAGGAGGAACGTT | -0.0838 |
| CCGAGTAGGTTACGAGGGGGCATGCAGTGCGAAT | 4.63 |
| CGAACTAGGTCAAAGGACAGTTAAAGGCGACGTA | 1.52 |
| AGTCATAGTTCACTAGGTAACGTAAGATTCAGCT | 1.12 |
| CGAACTAGGTCAAATGACAGTGAAAGGCGACGTA | 1.63 |
| CGTCCAAGCTCAGCAGGTCAGTGAAAGCGACGTG | -0.352 |
| CGAACTAGGTCACCAGGACAGTTAAGAGGTTGGA | 2.11 |
| ATATGTAGGTTCCATCCGGGTCATTCAGGCTATG | 3.22 |
| CGAACTAAGTCACCAGGACAGTGAAGAGGTTGGA | -0.118 |
| AATACAGGGACATCGTAGGCCAGAGTACGCACAG | -0.0914 |
| CCTTACGGGTCACTCCATGTTATAGCATCGGAGT | 3.02 |
| TGAATGACGTTAAAGATCAGGGAACGTGGCGTCG | -0.237 |
